Records with an inconclusive call do not appear. The source made the active and inactive calls. How the source made its calls, unless noted: active means hit-call score of the fitted dose curve at least 0.9, where 1 is the maximum; inconclusive means response in the unintended direction; inactive means score below 0.9.
How the values were obtained:
[1] = STM_H9_OrnithineISnorm_perc: Stemina devTOX quickPredict H9 human embryonic stem cell (hESC)-based Assay for Ornithine (ORN) Metabolite Biomarker, Normalized (AID 2283712; active means hit-call score of the fitted dose curve at least 0.9, where 1 is the maximum; inactive means score below 0.9;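 further: ornithine released into spent medium during last day measured by mass spectrometry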)
Outline: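 Undifferentiated pluripotent H9 hESCs were exposed to compound for 72h, with media and compound replaced every 24h. Ornithine in final 24-h conditioned media was measured by UPLC-HRMS, normalized to 13C-labeled spike-in standard and to median 0.1% DMSO control.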

[2] = STM_H9_CystineISnorm_perc: Stemina devTOX quickPredict H9 human embryonic stem cell (hESC)-based Assay for Cystine (CYSS) Metabolite Biomarker, Normalized (AID 2283713; active means hit-call score of the fitted dose curve at least 0.9, where 1 is the maximum; inactive means score below 0.9)
Outline: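 Undifferentiated H9 hESCs were exposed to compound for 72h, with medium and compound replaced every 24h. Final-24h conditioned medium was deproteinized and analyzed by UPLC-HRMS. Cystine EIC area was normalized to spiked C13 standard and 0.1% DMSO median.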

[3] = read-out: sulfotransferase (SULT2A), SULT2A1 (gene 6822); test: CLD_SULT2A_24hr: CellzDirect (CLD) Gene Expression Assay for sulfotransferase (SULT2A) at 24 hours (AID 2283694)
Outline: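 Primary human hepatocytes from two donor preparations were dosed daily with fresh solutions, vehicle 0.2% DMSO. At 24 h, lysates went to quantitative nuclease protection (qNPA) with S1 digestion and chemiluminescent readout. Cytotoxicity was annotated from phase-contrast morphology.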

[4] = read-out: ABC Transporter (ABCB1), ABCB1 (gene 5243); test: CLD_ABCB1_48hr: CellzDirect (CLD) Gene Expression Assay for ABC Transporter (ABCB1) at 48 hours (AID 2283695)
Outline: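 Primary human hepatocytes from two donor preparations dosed daily on two consecutive days with 0.2% DMSO vehicle. Harvest at 48 h. ABCB1 mRNA quantified by qNPA with chemiluminescence and fitted for gain of signal versus DMSO.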

[5] = read-out: glucuronosyltransferase (UGT1A1), UGT1A1 (gene 54658); test: CLD_UGT1A1_24hr: CellzDirect (CLD) Gene Expression Assay for glucuronosyltransferase (UGT1A1) at 24 hours (AID 2283696)
Outline: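 Primary human hepatocytes from two donor preparations were dosed (0.2% DMSO vehicle) and harvested at 24 h; UGT1A1 mRNA induction was quantified by chemiluminescent qNPA, fitted as gain relative to DMSO.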

[6] = read-out: Cytochrome P450 3A4 (Homo sapiens) (UniProt P08684); test: CLD_CYP3A4_48hr: CellzDirect (CLD) Gene Expression Assay for xenobiotic metabolism (CYP3A4) at 48 hours (AID 2283698)
Outline: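 Primary human hepatocytes from two donor preparations dosed daily for two days with multiple chemical concentrations, 0.2% DMSO vehicle. CYP3A4 mRNA at 48 h by quantitative nuclease protection assay, chemiluminescence, positive fit versus DMSO; cytotoxicity flagged morphologically.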

[7] = read-out: Cytochrome P450 2B6 (Homo sapiens) (UniProt P20813); test: CLD_CYP2B6_48hr: CellzDirect (CLD) Gene Expression Assay for xenobiotic metabolism (CYP2B6) at 48 hours (AID 2283699);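 further: actives raise transcript level above DMSO so potency reflects induction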
Outline: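 Primary human hepatocytes dosed daily for two days over multiple concentrations, 0.2% DMSO vehicle; CYP2B6 mRNA quantified at 48 h by qNPA chemiluminescence. Induction fitted as gain of signal versus DMSO; cytotoxicity annotated by morphology.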

[8] = read-out: Cytochrome P450 2C19 (Homo sapiens) (UniProt P33261); test: CLD_CYP2C19_48hr: CellzDirect (CLD) Gene Expression Assay for xenobiotic metabolism (CYP2C19) at 48 hours (AID 2283700);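 further: fitted upward so actives raise CYP2C19 mRNA above the 0.2% DMSO vehicle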
Outline: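 Primary human hepatocytes (two donor preparations) dosed daily for two days, harvested at 48 h; CYP2C19 mRNA induction measured by qNPA chemiluminescence. Gain-of-signal fitted relative to 0.2% DMSO vehicle as baseline.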

[9] = read-out: xenobiotic metabolism (CYP1A2), CYP1A2 (gene 1544); test: CLD_CYP1A2_48hr: CellzDirect (CLD) Gene Expression Assay for xenobiotic metabolism (CYP1A2) at 48 hours (AID 2283703)
Outline: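 Primary human hepatocytes from two donor preparations were dosed daily for two days at multiple concentrations in 0.2% DMSO vehicle. CYP1A2 mRNA was measured at 48 hours by chemiluminescent quantitative nuclease protection assay, with gain of signal fitted versus DMSO and cytotoxicity annotated from morphology.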

[10] = read-out: Broad substrate specificity ATP-binding cassette transporter ABCG2 (Homo sapiens) (UniProt Q9UNQ0); test: CLD_ABCG2_48hr: CellzDirect (CLD) Gene Expression Assay for ABC Transporter (ABCG2) at 48 hours (AID 2283704)
Outline: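 Primary human hepatocytes from two donors, dosed daily for 2 days, 0.2% DMSO vehicle, several concentrations. ABCG2 mRNA at 48 h by qNPA chemiluminescence, gain fitted versus DMSO; cytotoxicity flagged by morphology.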

[11] = read-out: xenobiotic metabolism (CYP1A1), CYP1A1 (gene 1543); test: CLD_CYP1A1_48hr: CellzDirect (CLD) Gene Expression Assay for xenobiotic metabolism (CYP1A1) at 48 hours (AID 2283705)
Outline: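 Primary human hepatocytes from two donors dosed daily for two days at multiple concentrations, 0.2% DMSO vehicle; CYP1A1 mRNA induction at 48 h by qNPA chemiluminescence. Cytotoxicity noted by phase-contrast morphology.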

[12] = read-out: Glyceraldehyde-3-phosphate dehydrogenase (Homo sapiens) (UniProt P04406); test: CLD_GAPDH_48hr: CellzDirect (CLD) Gene Expression Assay for Baseline Control (Glyceraldehyde 3-phosphate dehydrogenase) at 48 hours (AID 2283706);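 further: active means higher GAPDH mRNA than DMSO vehicle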
Outline: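 Primary human hepatocytes dosed daily for two days with fresh chemical at multiple concentrations, 0.2% DMSO vehicle; GAPDH mRNA measured at 48 h by quantitative nuclease protection assay with chemiluminescence, fitted upward relative to DMSO as background control.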

[13] = read-out: alkyl and aryl transferase (GSTA2), GSTA2 (gene 2939); test: CLD_GSTA2_48hr: CellzDirect (CLD) Gene Expression Assay for alkyl and aryl transferase (GSTA2) at 48 hours (AID 2283708);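 further: active means mRNA induction above DMSO vehicle baseline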
Outline: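 Primary human hepatocytes dosed daily for two days (0.2% DMSO vehicle), harvested at 48 h. GSTA2 mRNA induction measured by quantitative nuclease protection assay with chemiluminescent imaging, fitted for gain of signal relative to DMSO.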

[14] = read-out: glucuronosyltransferase (UGT1A1), UGT1A1 (gene 54658); test: CLD_UGT1A1_48hr: CellzDirect (CLD) Gene Expression Assay for glucuronosyltransferase (UGT1A1) at 48 hours (AID 2283709);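 further: actives increase expression relative to DMSO so potency refers to induction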
Outline: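 Human primary hepatocytes dosed daily for two days (0.2% DMSO vehicle), harvested at 48 h. UGT1A1 mRNA induction measured by quantitative nuclease protection assay with chemiluminescence; gain of signal versus DMSO; cytotoxicity flagged from morphology.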

[15] = read-out: sulfotransferase (SULT2A), SULT2A1 (gene 6822); test: CLD_SULT2A_48hr: CellzDirect (CLD) Gene Expression Assay for sulfotransferase (SULT2A) at 48 hours (AID 2283710);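 further: hits raise SULT2A1 transcript above the 0.2% DMSO vehicle baseline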
Outline: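 Primary human hepatocytes (two donor preparations) dosed daily for two days with chemicals at multiple concentrations, vehicle 0.2% DMSO; SULT2A1 mRNA induction at 48 h by quantitative nuclease protection assay, chemiluminescent read-out, fitted for gain of signal versus DMSO.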

[16] = read-out: Cytochrome P450 2C9 (Homo sapiens) (UniProt P11712); test: CLD_CYP2C9_48hr: CellzDirect (CLD) Gene Expression Assay for xenobiotic metabolism (CYP2C9) at 48 hours (AID 2283701; active means hit-call score of the fitted dose curve at least 0.9, where 1 is the maximum; inactive means score below 0.9)
Outline: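 Primary human hepatocytes (two donor preparations) dosed daily for two days with test chemicals, 0.2% DMSO vehicle; harvested at 48 h. mRNA induction quantified by qNPA chemiluminescence, fitted for gain of signal against DMSO baseline; cytotoxicity annotated from phase-contrast morphology.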

[17] = read-out: organic anion transporter (SLCO1B1), SLCO1B1 (gene 10599); test: CLD_SLCO1B1_48hr: CellzDirect (CLD) Gene Expression Assay for organic anion transporter (SLCO1B1) at 48 hours (AID 2283707)
Outline: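 Primary human hepatocytes from two donor preparations dosed daily for two days with multiple concentrations, 0.2% DMSO vehicle. SLCO1B1 mRNA at 48 h by quantitative nuclease protection assay, chemiluminescence; gain-of-signal fitted versus DMSO.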

[18] = read-out: ABC Transporter (ABCB11), ABCB11 (gene 8647); test: CLD_ABCB11_48hr: CellzDirect (CLD) Gene Expression Assay for ABC Transporter (ABCB11) at 48 hours (AID 2283697)
Outline: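 Primary human hepatocytes from two donor preparations dosed daily for two days at multiple concentrations; 0.2% DMSO vehicle. ABCB11 mRNA at 48 h by quantitative nuclease protection assay, chemiluminescence; fitted for induction versus DMSO.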

[19] = CLD_ACTIN_48hr: CellzDirect (CLD) Gene Expression Assay for Baseline Control (Actin) at 48 hours (AID 2283702)
Outline: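 Primary human hepatocytes (two donor preparations) dosed daily for two days with ToxCast chemicals at multiple concentrations versus 0.2% DMSO vehicle; harvested at 48 h. Actin mRNA measured as a background control by quantitative nuclease protection assay with chemiluminescence.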

[20] = read-out: HMG-CoA synthase (HMGCS2), HMGCS2 (gene 3158); test: CLD_HMGCS2_48hr: CellzDirect (CLD) Gene Expression Assay for HMG-CoA synthase (HMGCS2) at 48 hours (AID 2283711)
Outline: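 Primary human hepatocytes from two donors dosed daily for two days, 0.2% DMSO vehicle. HMGCS2 mRNA measured 48 h after dosing by quantitative nuclease protection assay with chemiluminescent read-out; induction fitted relative to DMSO, cytotoxicity flagged by microscopy.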

Measured: AC50

Cytochrome P450 3A4 (Homo sapiens), sequence (P08684 whole entry, looked up): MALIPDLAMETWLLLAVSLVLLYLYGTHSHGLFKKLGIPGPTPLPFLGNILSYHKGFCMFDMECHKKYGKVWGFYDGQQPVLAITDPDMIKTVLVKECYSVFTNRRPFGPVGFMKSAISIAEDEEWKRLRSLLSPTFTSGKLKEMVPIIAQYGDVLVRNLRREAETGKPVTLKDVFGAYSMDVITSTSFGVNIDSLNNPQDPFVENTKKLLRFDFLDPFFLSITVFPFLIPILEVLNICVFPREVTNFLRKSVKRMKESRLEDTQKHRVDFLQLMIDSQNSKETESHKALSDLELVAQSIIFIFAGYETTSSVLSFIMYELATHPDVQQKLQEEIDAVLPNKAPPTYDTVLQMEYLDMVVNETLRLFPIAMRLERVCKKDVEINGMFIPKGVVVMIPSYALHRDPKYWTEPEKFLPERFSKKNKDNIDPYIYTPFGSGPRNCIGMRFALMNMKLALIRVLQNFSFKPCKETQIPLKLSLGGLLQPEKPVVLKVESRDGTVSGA
Broad substrate specificity ATP-binding cassette transporter ABCG2 (Homo sapiens), sequence (Q9UNQ0 whole entry, looked up): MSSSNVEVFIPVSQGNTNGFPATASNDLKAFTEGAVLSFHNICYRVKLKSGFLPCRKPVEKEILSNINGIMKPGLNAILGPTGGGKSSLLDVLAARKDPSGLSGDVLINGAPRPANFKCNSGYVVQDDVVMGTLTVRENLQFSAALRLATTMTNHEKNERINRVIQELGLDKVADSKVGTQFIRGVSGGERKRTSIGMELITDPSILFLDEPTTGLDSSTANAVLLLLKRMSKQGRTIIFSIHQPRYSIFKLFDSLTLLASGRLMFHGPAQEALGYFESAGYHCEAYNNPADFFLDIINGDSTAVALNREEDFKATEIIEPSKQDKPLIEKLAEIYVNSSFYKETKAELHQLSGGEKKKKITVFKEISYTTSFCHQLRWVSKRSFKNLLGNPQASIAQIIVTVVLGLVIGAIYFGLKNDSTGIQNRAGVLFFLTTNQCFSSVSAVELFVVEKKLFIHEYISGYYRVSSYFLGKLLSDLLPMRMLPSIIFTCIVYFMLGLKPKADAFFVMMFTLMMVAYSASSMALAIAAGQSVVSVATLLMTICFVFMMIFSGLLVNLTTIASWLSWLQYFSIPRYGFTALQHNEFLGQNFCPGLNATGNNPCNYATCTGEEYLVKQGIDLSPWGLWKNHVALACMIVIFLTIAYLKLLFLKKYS
Glyceraldehyde-3-phosphate dehydrogenase (Homo sapiens), sequence (P04406 whole entry, looked up): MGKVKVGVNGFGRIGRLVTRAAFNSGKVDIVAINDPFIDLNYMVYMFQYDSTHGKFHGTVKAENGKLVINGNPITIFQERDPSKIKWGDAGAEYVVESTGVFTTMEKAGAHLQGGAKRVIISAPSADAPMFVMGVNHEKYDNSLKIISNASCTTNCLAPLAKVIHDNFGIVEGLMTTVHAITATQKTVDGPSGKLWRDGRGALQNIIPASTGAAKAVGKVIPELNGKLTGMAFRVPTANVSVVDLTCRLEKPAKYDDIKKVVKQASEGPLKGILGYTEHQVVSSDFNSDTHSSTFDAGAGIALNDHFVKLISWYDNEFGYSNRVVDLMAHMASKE
Cytochrome P450 2C19 (Homo sapiens), sequence (P33261 whole entry, looked up): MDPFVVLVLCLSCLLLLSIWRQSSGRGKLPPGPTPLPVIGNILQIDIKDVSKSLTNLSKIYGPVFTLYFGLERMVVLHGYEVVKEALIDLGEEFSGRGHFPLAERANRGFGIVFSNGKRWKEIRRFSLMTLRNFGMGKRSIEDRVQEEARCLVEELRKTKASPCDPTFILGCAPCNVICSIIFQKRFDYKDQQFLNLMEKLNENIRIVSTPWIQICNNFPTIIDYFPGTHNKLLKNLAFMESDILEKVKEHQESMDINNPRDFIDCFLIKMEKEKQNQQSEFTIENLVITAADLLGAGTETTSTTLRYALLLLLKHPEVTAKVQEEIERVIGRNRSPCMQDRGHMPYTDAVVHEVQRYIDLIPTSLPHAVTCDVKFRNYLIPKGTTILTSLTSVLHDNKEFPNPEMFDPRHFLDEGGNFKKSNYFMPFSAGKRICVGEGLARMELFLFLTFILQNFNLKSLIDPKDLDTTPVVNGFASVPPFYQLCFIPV

CCCCCCCCOC(=O)c1ccccc1C(=O)OCCCCCCCC
inactive: [1] | [2]

Nn1cnnc1
inactive: [2]
active: [1] 0.037 µM

CCCCCCCCCC[N+](C)(C)CCCCCCCCCC
active: [1] 1.82 µM | [2] 2.44 µM

CCC(=O)O[C@H]1CC[C@H]2[C@@H]3CCC4=CC(=O)CC[C@]4(C)[C@H]3CC[C@]12C
active: [1] 29.5 µM | [2] 20.6 µM

Cc1ccccc1CO[C@@H]1C[C@@]2(C(C)C)CC[C@]1(C)O2
active: [5] 5.18 µM | [6] 10.4 µM | [7] 4.16 µM | [9] 11.5 µM | [14] 7.69 µM
inactive: [3] | [4] | [8] | [10] | [11] | [12] | [13] | [15]

CCC(C)(CC)c1cc(NC(=O)c2c(OC)cccc2OC)on1
inactive: [3] | [4] | [5] | [16] | [10] | [17] | [13]
active: [6] 0.126 µM | [7] 0.26 µM | [9] 4.25 µM | [11] 3.98 µM | [14] 0.498 µM | [15] 3.78 µM

C=CC(=O)NCNC(=O)C=C
active: [1] 65.6 µM | [2] 81.3 µM

ClC1=C(Cl)[C@]2(Cl)[C@@H]3[C@H]4C[C@H]([C@@H]5O[C@H]45)[C@@H]3[C@@]1(Cl)C2(Cl)Cl
active: [1] 60.9 µM | [2] 78.7 µM

O=NN(c1ccccc1)c1ccccc1
inactive: [1] | [2]

Cc1cc(O)ccc1Cl
inactive: [1] | [2]

Clc1ccc(C(c2ccccc2Cl)C(Cl)(Cl)Cl)cc1 (stereo unspecified)
active: [1] 79.3 µM | [2] 54.5 µM

CO/C=C(/C(=O)OC)c1ccccc1COc1cccc(C(F)(F)F)n1
inactive: [2]
active: [1] 0.0992 µM

CN(C)c1nc(=O)n(C2CCCCC2)c(=O)n1C
inactive: [3] | [5] | [18] | [6] | [19] | [9] | [12] | [14] | [15] | [20]

CC1=C2C[C@H]3[C@@H](CC=C4C[C@@H](O)CC[C@@]43C)[C@@H]2CC[C@]12O[C@@H]1C[C@H](C)CN[C@H]1[C@H]2C
inactive: [1] | [2]

ClC1=C(Cl)[C@]2(Cl)[C@@H]3[C@@H]4C[C@@H]([C@H]5O[C@@H]45)[C@@H]3[C@@]1(Cl)C2(Cl)Cl
inactive: [1] | [2]

CCSC(=O)N(CC)C1CCCCC1
active: [6] 0.000988 µM | [7] 0.000515 µM | [13] 7.96 µM | [2] 32.1 µM
inactive: [4] | [5] | [18] | [8] | [16] | [9] | [12] | [17] | [14] | [15] | [1]

C1CC2OC2CC1C1CO1 (stereo unspecified)
active: [1] 79.3 µM | [2] 47 µM

Oc1ccc(C(c2ccc(O)cc2)(C(F)(F)F)C(F)(F)F)cc1
inactive: [1] | [2]

C=CC(N)=O
inactive: [1] | [2]

CCCCCCOC(=O)c1ccccc1C(=O)OCCCCCC
inactive: [1] | [2]

Clc1ccc(C(Cl)(Cl)Cl)cc1
active: [1] 94.7 µM | [2] 77.8 µM

COS(=O)(=O)OC
inactive: [1] | [2]

CCOCCOC(C)=O
inactive: [1] | [2]

CCNc1nc(NC(C)C)nc(SC)n1
inactive: [3] | [4] | [5] | [19] | [9] | [10] | [12] | [14] | [15] | [1]
active: [6] 5.88 µM | [7] 1.9 µM | [11] 9.24 µM | [13] 8.73 µM | [2] 34.3 µM

CCC(C)c1cc([N+](=O)[O-])cc([N+](=O)[O-])c1O (stereo unspecified)
inactive: [1] | [2]

— PubChem BioAssay (EPA / NIEHS)
